Among the test systems are EIF2AK1; EPHA1; EPHA2; EPHA3; EPHA4; EPHA5; EPHA6; EPHA7; EPHA8; EPHB1; EPHB2; EPHB3; EPHB4; EPHB6; ERBB2; ERBB3; ERBB4.
Holding throughout (details): concentration: 1 μM, replicates: in singlicate; n = 1
The test system of the next test is T1, ERK1.
T1 construct: gene MAPK3

The next test relates to T2, ERK2.
T2 construct: gene MAPK1

In the next test the test system is T3, ERK3.
T3 construct: gene MAPK6

Each structure is given as a SMILES string.
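Further: KINOMEscan kinase panel screen.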

As to `COc1cc2c(Nc3cccc(NC(=O)c4ccccc4)c3)ncnc2cc1OCCCN1CCOCC1` [GSK223810], the “%Inh” value in the test on EIF2AK1 was found to be 0%; in the test with EPHA1, 7%; in the test with EPHA2, 29%; with EPHA3, 6%; in the test with EPHA4, 6%; in the test with EPHA5, 0%. The “%Inh” value in the test with EPHA6 is on record as 2%; in the test on EPHA7, 3%; with EPHA8, 24%; in the test on EPHB1, 4%; in the test on EPHB2 it was 0%; in the test with EPHB3, 5%. Further, the “%Inh” value stood at 0% in the test with EPHB4; 60% with EPHB6; 18% with ERBB2; 0% with ERBB3; 55% in the test on ERBB4; 0% with ERK1. Also, the “%Inh” value in the test with ERK2 and in the test with ERK3 was 0% each time.
Regarding `Oc1ccc2ncnc(Nc3ccc(OCc4ccccc4)cc3)c2c1` [GI262866], the “%Inh” value in the test with EIF2AK1 was 0%; in the test on EPHA1 it was 11%; with EPHA2, 0%; in the test with EPHA3, 0%; with EPHA4, 6%; in the test with EPHA5, 0%. For the same molecule, the “%Inh” value in the test on EPHA6 is reported as 16%; with EPHA7, 3%; in the test on EPHA8 it was 14%; in the test on EPHB1 it was 14%; in the test on EPHB2, 0%; with EPHB3, 12%. For the same molecule, the “%Inh” value with EPHB4 is 2%; in the test on EPHB6, 0%; in the test on ERBB2, 99.2%; in the test with ERBB3 it was 15%; in the test on ERBB4, 77%; in the test with ERK1 it was 0%. Besides, the “%Inh” value in the test on ERK2 stood at 0%; in the test with ERK3, 3%.
For the molecule `O=C(Nc1n[nH]c2nc(-c3ccco3)c(Br)cc12)c1ccc(CN2CCCC2)cc1.O=C(O)[C@H](O)[C@@H](O)C(=O)O` [SB-742352], the “%Inh” value in the test with EIF2AK1 is 0%; in the test on EPHA1 it was 3%; with EPHA2, 0%; in the test on EPHA3 it was 0%; with EPHA4 it was 100%; in the test on EPHA5 it was 0%. The “%Inh” value with EPHA6 is recorded as 100%; with EPHA7, 0%; in the test on EPHA8, 7%; in the test with EPHB1, 6%; in the test on EPHB2 it was 47%; in the test with EPHB3, 0%. Moreover, the “%Inh” value in the test on EPHB4 is 0%; with EPHB6, 95.7%; in the test with ERBB2, 0%; with ERBB3, 0%; with ERBB4 it was 27%; in the test on ERK1, 0%. For the same molecule, the “%Inh” value in the test with ERK2 and in the test on ERK3 was 0% each time.
Consider `O=C(c1ccc(-c2cc(-c3c[nH]nc3-c3ccccn3)ccn2)cc1)N1CCCC1` [GW792479], for which the “%Inh” value was 0% in the test on EIF2AK1; 56% in the test on EPHA1; 21% in the test with EPHA2; 1% in the test on EPHA3; 13% with EPHA4; 36% with EPHA5. The “%Inh” value was 2% with EPHA6; 9% in the test with EPHA7; 19% with EPHA8; 5% in the test with EPHB1; 19% in the test on EPHB2; 14% in the test on EPHB3. Also, the “%Inh” value in the test with EPHB4 was determined as 17%; with EPHB6, 0%; with ERBB2, 10%; in the test with ERBB3 it was 57%; in the test on ERBB4, 0%; with ERK1, 0%. Also, the “%Inh” value in the test on ERK2 came to 32%; in the test with ERK3, 0%.
With `Cn1cc(-c2ccc3c(c2)CCN3C(=O)Cc2cccc(C(F)(F)F)c2)c2c(N)ncnc21` [GSK2606414], the “%Inh” value in the test on EIF2AK1 worked out at 1%; in the test with EPHA1, 3%; in the test on EPHA2 it was 0%; with EPHA3, 0%; in the test with EPHA4 it was 0%; in the test with EPHA5, 0%. Moreover, the “%Inh” value in the test on EPHA6 stood at 0%; in the test on EPHA7, 4%; in the test on EPHA8 it was 14%; in the test on EPHB1 it was 15%; with EPHB2, 0%; with EPHB3, 0%. In addition, the “%Inh” value in the test with EPHB4 worked out at 0%; in the test with EPHB6, 18%; in the test on ERBB2 it was 0%; in the test with ERBB3, 0%; in the test on ERBB4, 0%; in the test with ERK1 it was 0%. In addition, the “%Inh” value worked out at 0% in the test on ERK2 and 2% in the test on ERK3.
`O=C(Nc1ccccc1F)NC1CCN(c2ccnc(Nc3ccc(F)cc3)n2)C1` (centres unmarked) [GSK1379722]: the “%Inh” value in the test on EIF2AK1 was found to be 0%; with EPHA1, 0%; with EPHA2, 8%; in the test with EPHA3 it was 0%; in the test with EPHA4, 0%; in the test with EPHA5 it was 0%. In addition, the “%Inh” value in the test on EPHA6 was determined as 4%; with EPHA7 it was 5%; with EPHA8, 14%; in the test on EPHB1 it was 11%; with EPHB2 it was 0%; in the test on EPHB3 it was 17%. Further, the “%Inh” value with EPHB4 stood at 0%; in the test with EPHB6 it was 17%; in the test with ERBB2, 30%; in the test with ERBB3, 3%; in the test with ERBB4 it was 0%; in the test with ERK1 it was 100%. The results for the “%Inh” value in the test on ERK2 and with ERK3 were 0% and 13%, respectively.
Take `C[C@H]1CC[C@@H](C(=O)Nc2ccccc2)CN1c1cc(-c2ccc3c(N)n[nH]c3c2)nc(N)n1` [GSK2283293]: the “%Inh” value in the test on EIF2AK1 amounted to 10%; in the test on EPHA1, 0%; in the test on EPHA2, 11%; with EPHA3, 0%; in the test on EPHA4, 3%; with EPHA5, 0%. For the same molecule, the “%Inh” value is 15% in the test on EPHA6; 6% in the test on EPHA7; 23% in the test with EPHA8; 22% with EPHB1; 0% in the test with EPHB2; 24% in the test on EPHB3. Further, the “%Inh” value is 12% in the test on EPHB4; 13% in the test on EPHB6; 25% in the test with ERBB2; 0% in the test with ERBB3; 39% in the test on ERBB4; 0% in the test on ERK1. Moreover, the “%Inh” value in the test on ERK2 is listed as 2%; in the test with ERK3, 4%.

For the origin of these results see paper PMC5540273 (PLoS ONE, 2017).
